From PubChem BioAssay (NCATS)
Active and inactive are the calls of the source. Calls follow the shape of the dose curve; as a rule, active = well fitted curve in the direction sought with a large enough effect; inactive = no such curve, though single readings can be large or run the other way.

target: Alpha-galactosidase (Coffea arabica) (UniProt Q42656); test: Counterscreen for Glucocerebrosidase Inhibitors: qHTS Assay for Coffee Bean alpha-Galactosidase at pH 5.9 (AID 998); conditions: coffee bean alpha-galactosidase enzyme assay; series mostly up to 76.9 µM
From the text: NIH Chemical Genomics Center [NCGC]
NIH Molecular Libraries Screening Centers Network [MLSCN]
PI Name: Zheng, Wei [NIH]
Alpha-galactosidase is a homodimeric glycoprotein that hydrolyzes the terminal alpha-galactosyl moieties from glycolipids and glycoproteins. Deficiency of this enzyme results in Fabry Disease with progressive accumulation of globotriaosylceramide and other glycosphingolipids in vascular endothelial cells that causes renal failure, myocardial infarction and stroke, and premature death in patients. It has reported that the improper folding and trafficking of alpha-galactosidase resulted from the genetic mutations may account for a significant numbers of Fabry patients. […] We optimized this coffee bean alpha-galactosidase assay in 1536-well plate format as a counter-screen assay for identifying the selective small molecule inhibitors of other lysosomal enzymes.
NCGC Assay Protocol Summary:
This is a fluorogenic enzyme assay with 4-Methylumbelliferyl alpha-D-galactopyranoside as the substrate and green coffee bean […] (from Sigma-Aldrich) as the enzyme preparation. Upon the hydrolysis of this fluorogenic substrate, the resulting product, […]. 4-Methyllumbelliferone, can be excited at 365 nm and emits at 440 nm which can be detected by a standard fluorescence plate reader. Data were normalized to the controls for basal activity (without enzyme) and 100% activity (with enzyme). In the AC50 values were determined from concentration-response data modeled with the standard Hill equation.
Assay buffer: 50 mM citric acid, 0.005% Tween-20, pH 5.9. (pH 5.9 is an optimal condition for this enzyme assay.)
1536-well assay protocol for the coffee bean alpha-galactosidase:
(1) Add 2 ul/well of enzyme (2 nM final)
(2) Add 23 nL compounds in DMSO solution. The final titration was 0.7 nM to 77 uM.
(3) Add 1 ul of substrate (80 uM final)
(4) Incubate at room temperature for 20 min.
(5) Add 2 ul stop solution (1M NaOH and 1M Glycine mixture, pH 10)
(6) Detect the assay plate in a ViewLux plate reader (PerkinElmer) with Ex=365 nm and Em=440nm.
Keywords: Alpha-galactosidase, Fabry Disease, pharmacological chaperone, chaperone therapy, high throughput screening, alpha-galactosidase inhibitor, MLSMR, MLSCN, NIH Roadmap, qHTS and NCGC

Alpha-galactosidase (Coffea arabica), sequence (Q42656 whole entry, looked up): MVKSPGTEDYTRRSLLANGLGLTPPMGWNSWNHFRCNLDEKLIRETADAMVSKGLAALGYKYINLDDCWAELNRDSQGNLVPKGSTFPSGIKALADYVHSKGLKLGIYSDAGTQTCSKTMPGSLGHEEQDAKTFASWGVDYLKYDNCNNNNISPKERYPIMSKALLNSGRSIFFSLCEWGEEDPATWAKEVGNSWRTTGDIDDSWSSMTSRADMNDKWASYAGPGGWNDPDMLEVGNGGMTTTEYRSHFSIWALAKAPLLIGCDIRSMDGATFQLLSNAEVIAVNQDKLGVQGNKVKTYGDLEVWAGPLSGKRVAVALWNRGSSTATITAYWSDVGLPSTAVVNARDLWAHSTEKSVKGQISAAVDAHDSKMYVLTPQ

| Structure (SMILES) | outcome |
| --- | --- |
| C[C@@H](C[N+](C)(C)C)OC(N)=O | inactive |
| CN1CCc2cccc3c2[C@@H]1Cc1ccc(O)c(O)c1-3 | inactive |
| CCN(c1nc(N)c(C(=O)N=C(N)N)nc1Cl)C(C)C | inactive |
| CC(C)(C)[C@@]1(O)CCN2C[C@@H]3c4ccccc4CCc4cccc(c43)[C@@H]2C1 | inactive |
| CC(=O)O[C@@H]1[C@H]([N+]2(C)CCCCC2)C[C@@H]2[C@@H]3CC[C@@H]4C[C@@H](OC(C)=O)[C@H]([N+]5(C)CCCCC5)C[C@@]4(C)[C@H]3CC[C@]21C | inactive |
| CCCCCN(CCCCC)C(=O)[C@H](CCC(=O)O)NC(=O)c1ccc(Cl)c(Cl)c1 | inactive |
| COc1cc2c(cc1C(F)(F)F)N(C(=O)Nc1cc(F)cc(-c3cccnc3)c1)CC2 | inactive |
| O=C(O)CCCC[C@H]1CCSS1 | inactive |
| OC[C@@H]1O[C@@H](n2cnc3c(NC4CCCC4)ncnc32)[C@@H](O)[C@H]1O | inactive |
| Cc1cc(C)c(NC(=O)C[C@H](CC(=O)O)c2cccc3ccccc23)c(C(=O)N2CCC3(CCCC3)CC2)c1 | inactive |
| C[C@@H]1c2cccc(O)c2C(O)=C2C(=O)[C@@]3(O)C(O)=C(C(N)=O)C(=O)[C@@H](N(C)C)[C@@H]3[C@@H](O)[C@@H]21 | inactive |
| C[C@H](N)C1CCC(C(=O)Nc2ccncc2)CC1 (stereo not given in full) | inactive |
| S=C(S)O[C@@H]1C[C@@H]2C[C@H]1[C@@H]1CCC[C@H]21 | inactive |
| COc1cc2nc(N3CC=[N+](C(=O)c4ccco4)CC3)nc(N)c2cc1OC | inactive |
| C/C=C1\C(=O)C[C@@H]2[C@@H]3CCC4=CC(=O)CC[C@@]4(C)[C@H]3CC[C@@]12C | inactive |
| CC(=O)O[C@@H]1C[C@]2(C)[C@H](C[C@@H](O)[C@H]3[C@@]4(C)CC[C@@H](O)[C@@H](C)[C@@H]4CC[C@@]32C)/C1=C(\CCC=C(C)C)C(=O)O | inactive |
| C[C@@H](COc1ccccc1)N(CCCl)Cc1ccccc1 | inactive |
| O=C1[C@@H]2C=CC=CC2=NC(=S)N1CCN1CCC(=C(c2ccc(F)cc2)c2ccc(F)cc2)CC1 | inactive |
| OC[C@@H]1O[C@H](O)[C@@H](Cl)[C@H](O)[C@@H]1O | inactive |
| N#Cc1c(-c2ccccc2)no[n+]1[O-] | inactive |

| Structure (SMILES) | outcome |
| --- | --- |
| C[C@@H]1CNCCN1S(=O)(=O)c1cccc2cnccc12 | inactive |
| O=c1[nH]c(=O)n([C@H]2C[C@H](O)[C@H](CO)O2)cc1/C=C\Br | inactive |
| CC(C)(C)c1cc(/C=C(\C#N)C(N)=S)cc(C(C)(C)C)c1O | inactive |
| Cn1c(=O)c2c(nc(/C=C\c3cccc(Cl)c3)n2C)n(C)c1=O | inactive |
| CCCCOC(=O)NS(=O)(=O)c1sc(CC(C)C)cc1-c1ccc(Cn2c(CC)nc3c(C)cc(C)nc32)cc1 | inactive |
| N[C@H](CCC(=O)N[C@H](CSN=O)C(=O)NCC(=O)O)C(=O)O | inactive |
| CCN(CC)CC#CCOC(=O)[C@@](O)(c1ccccc1)C1CCCCC1 | inactive |
| CN[C@@H](CC(C)C)C(=O)N[C@@H]1C(=O)N[C@H](CC(N)=O)C(=O)N[C@H]2C(=O)N[C@H]3C(=O)N[C@H](C(=O)N[C@H](C(=O)O)c4cc(O)cc(O)c4-c4cc3ccc4O)[C@H](O)c3ccc(c(Cl)c3)Oc3cc2cc(c3O[C@@H]2O[C@@H](CO)[C@@H](O)[C@@H](O)[C@H]2O[C@H]2C[C@](C)(N)[C@H](O)[C@H](C)O2)Oc2ccc(cc2Cl)[C@@H]1O | inactive |
| N.N.N.N.N.N.N.N.N.N.N.N.N.N.O.O.[Ru].[Ru].[Ru] | inactive |
| O=C(NC[C@H]1CCCCN1)c1cc(OCC(F)(F)F)ccc1OCC(F)(F)F | inactive |
| CC[C@H](C)C(=O)O[C@H]1CCC=C2C=C[C@H](C)[C@H](CC[C@@H]3C[C@H](O)CC(=O)O3)[C@H]21 | inactive |
| CC1=C(\C=C/C(C)=C/C=C\C(C)=C\C(=O)O)C(C)(C)CCC1 | inactive |
| CCn1c(=O)c2[nH]c(-c3ccccc3)nc2n(CC)c1=O | inactive |
| CC[C@H](CO)NC(=O)[C@@H]1C=C2c3cccc4[nH]cc(c34)C[C@@H]2N(C)C1 | inactive |
| O=C(O)[C@H]1CCCN(CCC=C(c2ccccc2)c2ccccc2)C1 | inactive |
| COc1ccccc1OC[C@H](O)CN1CCN(CC(=O)Nc2c(C)cccc2C)CC1 | inactive |
| C=CCc1ccccc1OC[C@H](O)CNC(C)C | inactive |
| N[C@@H]1CCc2cc(O)c(O)cc2C1 | inactive |
| Fc1cccc(/C=N\N=C/c2cccc(F)c2)c1 | inactive |
| Nc1ncnc2c1ncn2[C@@H]1O[C@@H](CO)[C@H](O)[C@@H]1O | inactive |
